Legend:
Assay in all cases: log2 ratio of Biotin-Ahx-Ub-VS probe labelling (fragment/DMSO); higher = less target engagement (more negative = stronger competition), active = hit call of the paper (q ≤ 0.05, log2 ratio ≤ -1)
Conditions in all cases: compound concentration: 200 uM; treatment time: 3 h
OTUD6B = target: T1, OTUD6B (UniProt Q8N6M0)
T1 sequence (whole entry): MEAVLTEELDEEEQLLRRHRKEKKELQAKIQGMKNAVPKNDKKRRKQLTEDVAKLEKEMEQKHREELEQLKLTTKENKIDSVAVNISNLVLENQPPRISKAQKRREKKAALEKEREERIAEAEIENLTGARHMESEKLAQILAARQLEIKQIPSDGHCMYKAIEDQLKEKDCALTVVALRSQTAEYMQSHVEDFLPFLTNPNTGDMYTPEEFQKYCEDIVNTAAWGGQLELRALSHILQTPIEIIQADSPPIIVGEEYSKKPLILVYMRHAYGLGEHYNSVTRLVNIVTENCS
How it was run: (§1)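 HEK293T lysate in Tris/CHAPS/IGEPAL buffer with protease inhibitors (495 µg per sample) was given fragment at 200 µM or vehicle for 3 h, in triplicate. It then received Biotin-Ahx-Ub-VS at 0.5 µM final for 1 h. Labelled DUBs were NeutrAvidin-enriched, digested with LysC and trypsin, and run by diaPASEF LC-MS/MS. Values are average log2 fragment/vehicle ratios by unpaired t-test on global-median-normalised Spectronaut quantities of proteins with ≥2 unique peptides.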

OTUD7B = target: T2, OTUD7B (UniProt Q6GQQ9)
T2 sequence (whole entry): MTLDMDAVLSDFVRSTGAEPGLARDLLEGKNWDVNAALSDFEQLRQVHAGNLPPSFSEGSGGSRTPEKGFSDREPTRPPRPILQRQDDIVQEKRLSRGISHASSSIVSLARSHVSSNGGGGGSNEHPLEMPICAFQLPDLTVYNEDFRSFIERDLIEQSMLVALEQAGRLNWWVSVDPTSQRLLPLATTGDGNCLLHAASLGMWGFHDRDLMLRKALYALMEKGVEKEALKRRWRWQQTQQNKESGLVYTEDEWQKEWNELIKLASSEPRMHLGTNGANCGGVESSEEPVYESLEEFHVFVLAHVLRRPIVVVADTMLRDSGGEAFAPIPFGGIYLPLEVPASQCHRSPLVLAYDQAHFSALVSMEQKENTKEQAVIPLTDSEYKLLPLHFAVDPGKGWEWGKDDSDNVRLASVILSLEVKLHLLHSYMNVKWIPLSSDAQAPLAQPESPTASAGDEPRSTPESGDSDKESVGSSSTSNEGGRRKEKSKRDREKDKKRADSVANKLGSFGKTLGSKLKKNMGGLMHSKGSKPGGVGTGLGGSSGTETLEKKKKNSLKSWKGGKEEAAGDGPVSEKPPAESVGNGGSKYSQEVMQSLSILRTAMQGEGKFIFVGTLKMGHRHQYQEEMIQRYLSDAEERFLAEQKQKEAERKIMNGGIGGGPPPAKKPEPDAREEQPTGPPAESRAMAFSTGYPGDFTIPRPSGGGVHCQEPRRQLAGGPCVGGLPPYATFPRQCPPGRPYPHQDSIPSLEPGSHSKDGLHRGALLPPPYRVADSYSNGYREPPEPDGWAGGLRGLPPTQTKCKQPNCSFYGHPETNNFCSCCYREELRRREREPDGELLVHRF
How it was run: as §1

PRPF8 = PRPF8 (UniProt Q6P2Q9)
How it was run: as §1

PSMD7 = target: T3, PSMD7 (UniProt P51665)
T3 sequence (whole entry): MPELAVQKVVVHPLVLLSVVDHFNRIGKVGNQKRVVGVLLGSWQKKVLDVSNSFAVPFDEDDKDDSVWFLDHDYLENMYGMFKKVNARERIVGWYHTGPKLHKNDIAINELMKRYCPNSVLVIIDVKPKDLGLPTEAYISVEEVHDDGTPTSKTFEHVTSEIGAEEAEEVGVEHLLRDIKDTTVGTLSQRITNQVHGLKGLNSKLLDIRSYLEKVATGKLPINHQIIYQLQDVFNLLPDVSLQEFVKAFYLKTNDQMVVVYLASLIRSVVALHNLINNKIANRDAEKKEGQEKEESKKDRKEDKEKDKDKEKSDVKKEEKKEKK
How it was run: as §1

UCHL1 = UCHL1 (UniProt P09936)
UCHL1, sequence (P09936 whole entry, looked up): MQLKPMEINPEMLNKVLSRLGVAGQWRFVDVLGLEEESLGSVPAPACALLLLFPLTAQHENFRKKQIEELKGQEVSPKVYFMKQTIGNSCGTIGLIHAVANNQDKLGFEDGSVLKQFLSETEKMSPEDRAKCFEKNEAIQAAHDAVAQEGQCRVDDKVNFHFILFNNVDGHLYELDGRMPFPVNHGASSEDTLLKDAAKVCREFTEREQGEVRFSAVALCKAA
How it was run: as §1

UCHL3 = target: T4, UCHL3 (UniProt P15374)
T4 sequence (whole entry): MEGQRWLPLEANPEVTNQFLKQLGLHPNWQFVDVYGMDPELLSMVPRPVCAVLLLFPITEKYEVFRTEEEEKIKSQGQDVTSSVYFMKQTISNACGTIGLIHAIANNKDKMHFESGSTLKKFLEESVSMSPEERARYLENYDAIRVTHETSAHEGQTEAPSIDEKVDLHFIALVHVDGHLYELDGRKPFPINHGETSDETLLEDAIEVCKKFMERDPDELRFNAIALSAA
How it was run: as §1

UCHL5 = target: T5, UCHL5 (UniProt Q9Y5K5)
T5 sequence (whole entry): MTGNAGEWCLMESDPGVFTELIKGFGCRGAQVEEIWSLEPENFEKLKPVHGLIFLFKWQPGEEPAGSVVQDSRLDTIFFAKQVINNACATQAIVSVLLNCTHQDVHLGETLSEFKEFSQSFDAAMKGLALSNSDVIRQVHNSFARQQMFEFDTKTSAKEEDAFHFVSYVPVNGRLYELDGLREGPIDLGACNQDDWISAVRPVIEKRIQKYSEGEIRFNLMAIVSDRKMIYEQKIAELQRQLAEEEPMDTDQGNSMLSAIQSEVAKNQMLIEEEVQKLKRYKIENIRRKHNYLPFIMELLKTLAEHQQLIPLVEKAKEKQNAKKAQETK
How it was run: as §1

USP10 = USP10 (UniProt Q14694)
USP10, sequence (Q14694 whole entry): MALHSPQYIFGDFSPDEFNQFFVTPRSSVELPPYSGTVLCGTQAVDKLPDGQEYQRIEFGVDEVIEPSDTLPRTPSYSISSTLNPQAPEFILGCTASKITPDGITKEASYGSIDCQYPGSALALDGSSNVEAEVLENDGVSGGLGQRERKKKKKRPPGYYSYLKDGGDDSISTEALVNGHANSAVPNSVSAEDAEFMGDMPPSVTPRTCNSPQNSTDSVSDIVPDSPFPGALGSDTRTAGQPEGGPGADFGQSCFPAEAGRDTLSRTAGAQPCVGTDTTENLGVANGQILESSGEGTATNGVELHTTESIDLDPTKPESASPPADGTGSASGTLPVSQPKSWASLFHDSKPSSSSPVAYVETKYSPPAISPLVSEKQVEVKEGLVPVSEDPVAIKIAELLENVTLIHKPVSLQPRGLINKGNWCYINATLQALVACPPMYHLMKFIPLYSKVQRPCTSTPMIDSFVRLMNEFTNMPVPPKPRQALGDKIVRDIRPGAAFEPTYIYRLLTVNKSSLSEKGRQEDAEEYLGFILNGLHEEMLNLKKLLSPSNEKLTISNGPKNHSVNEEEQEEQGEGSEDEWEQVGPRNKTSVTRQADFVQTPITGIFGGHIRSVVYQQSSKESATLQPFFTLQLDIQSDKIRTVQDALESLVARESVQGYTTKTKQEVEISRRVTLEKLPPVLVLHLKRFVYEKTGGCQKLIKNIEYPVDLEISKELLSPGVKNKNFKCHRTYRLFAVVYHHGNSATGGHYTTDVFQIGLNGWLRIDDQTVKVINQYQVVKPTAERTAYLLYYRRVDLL
How it was run: as §1

USP15 = target: T6, USP15 (UniProt Q9Y4E8)
T6 sequence (whole entry): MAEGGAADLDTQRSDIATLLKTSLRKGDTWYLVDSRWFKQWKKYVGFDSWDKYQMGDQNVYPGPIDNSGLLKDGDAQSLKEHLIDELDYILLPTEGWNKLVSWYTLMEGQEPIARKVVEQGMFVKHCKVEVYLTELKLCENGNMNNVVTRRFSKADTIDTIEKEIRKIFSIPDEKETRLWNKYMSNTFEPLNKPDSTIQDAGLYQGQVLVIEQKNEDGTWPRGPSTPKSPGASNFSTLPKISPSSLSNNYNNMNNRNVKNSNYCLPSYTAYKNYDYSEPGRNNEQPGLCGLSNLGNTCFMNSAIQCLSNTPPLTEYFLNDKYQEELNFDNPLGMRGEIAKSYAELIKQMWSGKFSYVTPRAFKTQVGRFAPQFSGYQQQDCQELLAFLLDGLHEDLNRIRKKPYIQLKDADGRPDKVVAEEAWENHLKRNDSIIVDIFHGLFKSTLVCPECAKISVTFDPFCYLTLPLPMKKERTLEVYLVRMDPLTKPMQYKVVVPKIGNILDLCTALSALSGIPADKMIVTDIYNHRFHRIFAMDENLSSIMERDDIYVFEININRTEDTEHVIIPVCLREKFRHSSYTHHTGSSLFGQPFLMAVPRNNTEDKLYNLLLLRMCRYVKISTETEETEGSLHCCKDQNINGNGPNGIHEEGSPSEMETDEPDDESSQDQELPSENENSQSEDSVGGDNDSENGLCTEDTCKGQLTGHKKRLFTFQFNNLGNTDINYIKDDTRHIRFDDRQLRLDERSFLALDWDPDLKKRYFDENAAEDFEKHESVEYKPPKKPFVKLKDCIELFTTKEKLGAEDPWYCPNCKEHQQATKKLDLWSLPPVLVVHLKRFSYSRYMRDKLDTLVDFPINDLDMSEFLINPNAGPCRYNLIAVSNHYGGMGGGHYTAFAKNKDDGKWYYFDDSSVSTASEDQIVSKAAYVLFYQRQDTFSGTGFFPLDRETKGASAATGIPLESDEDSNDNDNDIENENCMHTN
How it was run: as §1

Measured: log2 ratio of Biotin-Ahx-Ub-VS probe labelling

Cc1nnc(C(NC(=O)CCl)c2ccccc2)n1C (centres undefined)
inactive: OTUD6B 0.622 | OTUD7B 0.355 | PRPF8 -0.283 | PSMD7 0.357 | UCHL1 0.102 | UCHL3 0.364 | UCHL5 0.534 | USP10 0.157 | USP15 0.629

From the supplement of paper PMC11732987, “Enantioselective OTUD7B fragment discovery through chemoproteomics screening and high-throughput optimisation” (Communications Chemistry, 2025)
